ALR H2O2 inh = inhibitors of human sulfhydryl oxidase ALR; P55789; purified ALR, DTT oxidation, H2O2 HRP-luminol luminescence; inhibition, % (test concentration not listed); 290,000 compounds, 3.8% hits;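 active means mean replicate inhibition above about 79%, with every replicate also reaching it, limit read from the data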
CaV13 FRET inh = Primary screen for inhibitors of IQ motif and Ca2+-dependent inactivation inhibitor domain binding in CACNA1D, Förster resonance energy transfer in living cells, … | HEK cells, CFP/YFP FRET ICDI-IQ, plate reader, 10 min; percent FRET-ratio fall versus neutral wells | inhibition, % at 12.3 µM | 340,000 compounds, 0.098% hits;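 active means mean replicate inhibition of at least 30% and at least 1% of replicates passing that level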;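 further: 0% = median of the neutral control wells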
IDE cell inh = inhibitors of human insulin-degrading enzyme in cells | P14735 | HEK cells, FAbetaB cleavage, fluorescence polarization | inhibition, % at 5.59 µM | 320,000 compounds, 0.41% hits | AID 434962;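 active means percent inhibition above the average of all tested compounds plus 3 SD, set per screening campaign, cut at about 16% in these data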;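 further: IDE supplied by intact live HEK cells; FP after avidin binding of uncleaved biotin substrate so inhibition keeps polarization high; 0% = DMSO wells and 100% = 60 µM reference IDE inhibitor Ii1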
Target sequence (P14735 whole entry, looked up): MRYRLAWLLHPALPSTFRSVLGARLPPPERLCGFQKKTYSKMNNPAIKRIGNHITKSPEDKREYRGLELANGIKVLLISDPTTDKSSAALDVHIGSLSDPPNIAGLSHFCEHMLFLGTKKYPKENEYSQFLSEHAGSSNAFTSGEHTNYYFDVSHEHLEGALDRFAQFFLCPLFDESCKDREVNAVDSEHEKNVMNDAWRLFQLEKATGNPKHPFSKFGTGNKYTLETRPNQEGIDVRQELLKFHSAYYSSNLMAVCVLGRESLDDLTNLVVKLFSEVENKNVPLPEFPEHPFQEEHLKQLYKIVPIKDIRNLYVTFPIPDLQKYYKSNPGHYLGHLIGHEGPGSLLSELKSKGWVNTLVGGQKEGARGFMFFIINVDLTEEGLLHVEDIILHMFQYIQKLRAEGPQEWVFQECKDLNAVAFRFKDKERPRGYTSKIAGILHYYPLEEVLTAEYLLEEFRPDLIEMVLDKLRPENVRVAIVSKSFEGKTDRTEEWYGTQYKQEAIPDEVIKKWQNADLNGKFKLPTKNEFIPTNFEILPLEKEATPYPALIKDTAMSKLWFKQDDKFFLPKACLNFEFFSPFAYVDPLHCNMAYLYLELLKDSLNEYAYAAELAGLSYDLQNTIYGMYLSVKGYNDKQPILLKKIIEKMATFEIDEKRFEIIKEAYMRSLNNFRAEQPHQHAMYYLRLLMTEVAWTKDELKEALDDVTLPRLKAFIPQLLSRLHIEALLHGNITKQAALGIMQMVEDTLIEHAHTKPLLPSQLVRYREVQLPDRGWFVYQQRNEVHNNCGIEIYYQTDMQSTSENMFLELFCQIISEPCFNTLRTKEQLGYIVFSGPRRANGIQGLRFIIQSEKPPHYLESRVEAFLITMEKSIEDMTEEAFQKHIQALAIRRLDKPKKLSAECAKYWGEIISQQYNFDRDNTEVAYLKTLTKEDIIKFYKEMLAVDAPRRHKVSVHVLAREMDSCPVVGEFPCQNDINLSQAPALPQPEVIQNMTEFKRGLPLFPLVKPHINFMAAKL
PolyA inhibitor = yeast polyadenylation inhibition. S. cerevisiae SKY197-pL101 polyadenylation reporter, beta-gal luminescence; efflux-impaired pdr1/pdr3 knockout yeast; score 100 = 6 SD above DMSO. activity score, % at 12 µM. 300,000 compounds, 0.02% hits;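 active means lowest replicate activity score at least 50, where 100 means six control SD above control mean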;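 further: yeast exposed to compound for 9 h at 30 °C; higher score means more reporter readthrough which indicates perturbed polyadenylation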
IDE act = IDE (human) activation, cell-based; 340,000 compounds, 0.073% hits; P14735; HEK cells, FAbeta-B cleavage, fluorescence polarization; 0% vehicle, 100% cell-free pure enzyme wells; activation, % at 5.96 µM; AID 493087;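 active means activation above the mean of all tested compounds plus 3 SD, set per screening campaign, cut at about 17% in these data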
PfM18AAP inh = blocks P. falciparum M18 aspartyl aminopeptidase. recombinant PfM18AAP, H-Glu-NHMec fluorogenic cleavage. inhibition, % at 7.35 µM. 290,000 compounds, 1.2% hits. AID 1822;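 active means inhibition above the campaign mean inhibition over all tested compounds plus 3 SD, cut at about 28% in these data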;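 further: 0% = plate median of test compound wells and 100% = 2 mM ZnCl2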
* marks the source's active call; other numbers are inactive results; . = no result given. Sampled rows, rich in hits. Any-hit rate of the full collection: about 4.1%.

SMILES | ALR H2O2 inh | CaV13 FRET inh | IDE cell inh | PolyA inhibitor | IDE act | PfM18AAP inh
Cc1csc(NC(=O)CSc2[nH]c(=O)ncc2C)n1 | 99* | -5 | 7 | -4 | 4 | .
O=C(OCc1ccccc1)Oc1cncc(C(=O)O)c1 | 98* | -7 | 3 | 9 | 6 | 3
CCc1cccc(Oc2nn[nH]n2)c1 | 98* | -7 | 8 | 3 | 3 | 1
CCC(C)NC(=O)CS(=O)Cc1nc(-c2cccc(OC)c2)oc1C (centres undefined) | 99* | -3 | -2 | 0 | 5 | -1
S=C(NCCc1ccccc1)N/N=C/c1cccc(Cl)c1Cl | 11 | -2 | 3 | 14 | 2 | -2
O=C(CCc1nc2ccccc2c(=O)[nH]1)N1CCN(S(=O)(=O)c2cc(Cl)ccc2Cl)CC1 | . | -2 | . | . | -3 | .
Cc1ccc(C)c2[nH]c(=O)c(CN(Cc3ccc4c(c3)OCO4)Cc3nnnn3Cc3ccco3)cc12 | -10 | -5 | 7 | 1 | 3 | 32*
Cc1ccc(-c2nc3ccc([N+](=O)[O-])cc3[nH]2)cc1 | -16 | 4 | 11 | -34 | -1 | 3
CC1(C)c2cc(O)ccc2OC1N1CCOCC1 (centres undefined) | 99* | -4 | -4 | 25 | 3 | -54
C[C@H](CO)N1C[C@H](C)[C@H](CN(C)Cc2ccc(F)cc2)Oc2ncc(Br)cc2C1=O | . | -5 | . | . | . | .
C[C@@H]1ON(C)[C@H]2C[C@H]3c4[nH]c5c(-c6ccccc6)cccc5c4CCN3C[C@@H]12 | . | -6 | . | . | . | .
Cc1ccc(S(=O)(=O)N2CCN(CC(=O)N/N=C/c3ccc(C)o3)CC2)cc1 | 1 | -2 | 8 | 1 | -1 | 0
CON(C)S(=O)(=O)c1cccc(C(=O)Nc2cccc(S(=O)(=O)NC3=NCCCCC3)c2)c1 | . | -9 | . | . | 1 | .
COc1ccc(Cl)cc1NC(=O)C/C(C)=N/NC(=O)Cc1ccccc1 | 0 | -6 | 3 | -10 | 4 | -8
Clc1ccc(N/N=C/c2cccnc2)cc1 | 99* | -15 | 5 | -53 | -1 | 4
Cc1ccccc1C(=O)Nc1cccc(N)c1 | -3 | . | -6 | -1 | 7 | 9
Cc1nnc(SCC(=O)Nc2ccc(C(N)=O)cc2)n1-c1ccccc1 | -11 | -4 | 2 | 13 | 2 | 5
O=C(C1CCOCC1)N1CCCC(N2CCN(c3ccc(F)cc3)CC2)C1 (centres undefined) | 94* | -3 | -2 | 4 | 6 | -4
Cc1ccc(S(=O)(=O)Oc2ccc(/C=C3/C(=N)N4C(=NC3=O)SN=C4S(C)(=O)=O)cc2)cc1 | 98* | -14 | -2 | -6 | 1 | -2
CCOc1ccc(NC(=O)N2CCC(C(N)=O)(N3CCCCC3)CC2)cc1 | -3 | -5 | 6 | 11 | 5 | 28*
CC(=O)c1cc(CC=C(C)C)c(O)cc1O | 83* | . | -7 | -6 | -5 | -4
CCN(CC)c1ccc(CNc2nc3ccccc3n2C)cc1 | 98* | -3 | -8 | -11 | 1 | 4
CCCCc1c(O)nc(SCC(=O)Nc2ccc3c(c2)CCC3)[nH]c1=O | 99* | -2 | 3 | 6 | 0 | 1
CCOc1ccc(NC(=O)Cn2cncc2-c2ccc([N+](=O)[O-])cc2)cc1 | -3 | -5 | 6 | -9 | 4 | 7
CN1C(=O)NC(c2ccccc2[N+](=O)[O-])C2=C1CCCC2=O (centres undefined) | 55 | -25 | -1 | 8 | 6 | 20
SMILES | ALR H2O2 inh | CaV13 FRET inh | IDE cell inh | PolyA inhibitor | IDE act | PfM18AAP inh
CC(=O)C1=C(O)C(=O)N(c2cccc(Br)c2)C1c1ccc(Br)cc1 (centres undefined) | 16 | -20 | -4 | -10 | -2 | -2
CCOC(=O)c1c(-c2ccc(-c3ccccc3)cc2)csc1NC(=O)C1C2CCC(O2)C1C(=O)O (centres undefined) | 96* | 0 | 3 | -10 | 3 | -4
Nc1cccc(-c2csc(-n3ncc(C(=O)O)c3C(F)(F)F)n2)c1 | 99* | -3 | -3 | -3 | -4 | -9
COc1ccc(OC)c(NC(=O)CSc2nc3[nH]c(=O)cc(O)c3s2)c1 | -18 | -7 | 1 | . | -5 | .
N=c1sccn1CC(=O)NC(c1ccccc1)c1ccccc1 | -6 | -2 | 2 | -12 | 1 | 2
Cc1cccc(NC(=S)NNc2cccc(Cl)c2)c1 | 20 | -4 | 0 | 10 | 4 | 24
COc1ccc(CC(=O)N[C@@H]2c3ccccc3CC[C@@H]2OCc2ccccc2)cc1 | . | -5 | . | . | 4 | .
O=C(Nc1c(C(=O)O)oc2ccc(Br)cc12)c1ccccc1 | 95* | . | 0 | -5 | 4 | 3
Cc1ccc(S(=O)(=O)NCC(C)NC(=O)CN2CCOCC2)cc1 (centres undefined) | . | -2 | -1 | -7 | -3 | -12
COc1cc(CN2C(=O)C(CCc3ccccc3)ON=C2c2cnccn2)cc(OC)c1 (centres undefined) | . | 6 | . | . | . | .
CC(=O)Nc1cccc(C(=O)/C=C/c2cccs2)c1 | 97* | -5 | 7 | -2 | -3 | 5
COc1ccc(/C=C2\CCc3ccccc3C2=O)cc1O | 32 | -3 | 3 | 19 | 4 | 14
Cc1[nH]c2ccc(C(=O)OCCN(C)C)cc2c1C | . | 0 | -2 | -3 | 4 | 0
N#C/C(=C\c1ccccc1OCC(=O)O)c1nc2ccccc2[nH]1 | 98* | -4 | 1 | 16 | 1 | 0
COc1cc(/C=N/NC(=O)c2cccs2)ccc1O | 99* | -2 | 0 | 10 | 5 | 2
COc1ccc(OC)c(NC(=O)C2CCN(C(=O)C3CC(=O)N(c4ccc(C)cc4)C3)CC2)c1 (centres undefined) | -20 | -3 | 2 | 11 | -2 | -2
Nc1cccc(NC(=O)c2ccco2)c1 | 99* | -1 | 6 | 3 | -2 | -3
Cc1cccc(-n2cc(-c3ccccc3)c3c(=O)[nH]cnc32)c1 | 2 | -6 | 10 | -25 | 2 | -2
Cc1ccn2c(NC3CCCCC3)c(-c3cccc(-c4cccc(Cl)c4)c3)nc2c1 | . | -4 | 5 | -6 | 8 | .
CS(=O)(=O)c1ccc(C(=O)NCCN2C(=O)S/C(=C\c3cccnc3)C2=O)cc1[N+](=O)[O-] | 100* | -6 | 3 | -7 | 5 | 9
Cc1cc(OC(=O)c2cccc(Br)c2)c([N+](=O)[O-])c(=O)[nH]1 | -4 | -6 | 4 | -12 | 8 | 9
COC(=O)c1cc(CSC(=N)N)ccc1OCCC(C)C | 99* | -5 | 9 | 1 | 4 | -1

Assay outcomes as filed in PubChem.
